Our source for the inhibition values is ChEMBL document CHEMBL1961873, “Compounds: GSK PKIS; Assays: Nanosyn kinase panel” (2012).

Values joined by “and” are separate entries in the source; they are usually repeats but may differ in a detail not shown here. Identical values can stand only once.

For assay [1], the target named is CDK3/Cyclin E (Homo sapiens) (UniProt P24864+Q00526). Conditions: at 1 µM.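 Further: each figure is a mean percent inhibition of the CDK3/cyclin E complex.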
Assay [2] has as its target Cyclin-dependent kinase 4 (Homo sapiens) (UniProt P11802). Conditions: at 0.1 µM.
Assay [3] has the same target. To be noted: at 1 µM.
Assay [4] has as its target Cyclin-dependent kinase 5 (Homo sapiens) (UniProt Q00535). Conditions: at 0.1 µM.
The target is the same in assay [5]. To be noted: at 1 µM.
In assay [6] the target is Cyclin-dependent kinase 6 (Homo sapiens) (UniProt Q00534). To be noted: at 0.1 µM.
Chain of Cyclin-dependent kinase 6 (Homo sapiens) (Q00534 whole entry): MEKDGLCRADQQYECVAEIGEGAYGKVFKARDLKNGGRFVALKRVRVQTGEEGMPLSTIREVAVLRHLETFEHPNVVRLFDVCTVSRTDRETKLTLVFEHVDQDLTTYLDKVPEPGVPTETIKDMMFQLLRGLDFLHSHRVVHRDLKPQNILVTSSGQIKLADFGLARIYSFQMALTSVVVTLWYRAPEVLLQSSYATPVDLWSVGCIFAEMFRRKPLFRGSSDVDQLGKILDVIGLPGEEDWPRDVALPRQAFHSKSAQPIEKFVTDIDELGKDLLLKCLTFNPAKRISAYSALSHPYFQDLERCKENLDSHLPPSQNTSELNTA
Assay [7] shares this target. Conditions: at 1 µM.
Assay [8] concerns the target Dual specificity protein kinase CLK2 (Homo sapiens) (UniProt P49760). Conditions: at 0.1 µM.
Assay [9] has the same target. Conditions: at 1 µM.
Assay [10] concerns the target Dual specificity protein kinase CLK3 (Homo sapiens) (UniProt P49761). Conditions: at 0.1 µM.

Chain of Dual specificity protein kinase CLK2 (Homo sapiens) (P49760 whole entry, looked up): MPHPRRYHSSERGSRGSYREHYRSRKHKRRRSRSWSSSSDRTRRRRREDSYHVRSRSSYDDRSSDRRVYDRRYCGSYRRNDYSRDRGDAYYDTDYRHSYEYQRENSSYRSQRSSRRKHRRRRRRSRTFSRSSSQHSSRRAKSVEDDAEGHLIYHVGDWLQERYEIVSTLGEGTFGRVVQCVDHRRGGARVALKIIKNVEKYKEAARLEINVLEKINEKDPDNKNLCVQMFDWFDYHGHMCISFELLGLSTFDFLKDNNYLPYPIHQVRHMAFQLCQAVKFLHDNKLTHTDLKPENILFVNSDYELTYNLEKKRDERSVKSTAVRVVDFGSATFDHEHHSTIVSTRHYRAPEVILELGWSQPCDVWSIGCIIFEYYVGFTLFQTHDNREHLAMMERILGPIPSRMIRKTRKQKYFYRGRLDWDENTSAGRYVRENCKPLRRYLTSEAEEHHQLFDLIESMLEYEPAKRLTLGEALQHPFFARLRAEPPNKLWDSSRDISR
Chain of Cyclin-dependent kinase 5 (Homo sapiens) (Q00535 whole entry, looked up): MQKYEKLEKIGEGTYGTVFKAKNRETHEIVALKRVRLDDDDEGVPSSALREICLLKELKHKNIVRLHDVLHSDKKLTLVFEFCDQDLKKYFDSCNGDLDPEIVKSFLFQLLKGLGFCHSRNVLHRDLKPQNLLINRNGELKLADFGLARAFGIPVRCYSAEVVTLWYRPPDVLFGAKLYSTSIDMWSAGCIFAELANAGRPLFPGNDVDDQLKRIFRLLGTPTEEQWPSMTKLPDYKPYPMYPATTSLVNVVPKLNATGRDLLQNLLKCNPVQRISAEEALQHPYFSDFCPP
Chain of CDK3/Cyclin E (Homo sapiens) (P24864 whole entry, looked up): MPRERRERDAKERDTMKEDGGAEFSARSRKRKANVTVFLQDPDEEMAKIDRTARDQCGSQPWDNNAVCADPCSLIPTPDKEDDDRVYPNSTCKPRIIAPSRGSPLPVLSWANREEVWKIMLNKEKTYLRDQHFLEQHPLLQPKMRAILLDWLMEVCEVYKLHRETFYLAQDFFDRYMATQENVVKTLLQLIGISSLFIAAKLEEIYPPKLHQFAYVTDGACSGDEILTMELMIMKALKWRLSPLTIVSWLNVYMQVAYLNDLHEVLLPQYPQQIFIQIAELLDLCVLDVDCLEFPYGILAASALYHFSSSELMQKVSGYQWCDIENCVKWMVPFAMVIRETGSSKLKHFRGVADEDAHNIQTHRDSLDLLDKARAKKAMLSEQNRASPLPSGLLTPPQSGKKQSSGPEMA
Chain of CDK3/Cyclin E (Homo sapiens) (Q00526 whole entry, looked up): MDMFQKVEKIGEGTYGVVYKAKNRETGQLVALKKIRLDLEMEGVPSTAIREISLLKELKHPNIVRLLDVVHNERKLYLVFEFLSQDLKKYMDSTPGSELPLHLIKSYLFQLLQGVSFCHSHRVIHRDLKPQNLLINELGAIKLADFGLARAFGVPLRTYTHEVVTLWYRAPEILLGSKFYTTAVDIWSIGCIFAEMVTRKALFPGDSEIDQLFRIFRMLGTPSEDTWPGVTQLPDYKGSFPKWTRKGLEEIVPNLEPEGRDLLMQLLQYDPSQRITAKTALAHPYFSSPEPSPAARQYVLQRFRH
Chain of Dual specificity protein kinase CLK3 (Homo sapiens) (P49761 whole entry, looked up): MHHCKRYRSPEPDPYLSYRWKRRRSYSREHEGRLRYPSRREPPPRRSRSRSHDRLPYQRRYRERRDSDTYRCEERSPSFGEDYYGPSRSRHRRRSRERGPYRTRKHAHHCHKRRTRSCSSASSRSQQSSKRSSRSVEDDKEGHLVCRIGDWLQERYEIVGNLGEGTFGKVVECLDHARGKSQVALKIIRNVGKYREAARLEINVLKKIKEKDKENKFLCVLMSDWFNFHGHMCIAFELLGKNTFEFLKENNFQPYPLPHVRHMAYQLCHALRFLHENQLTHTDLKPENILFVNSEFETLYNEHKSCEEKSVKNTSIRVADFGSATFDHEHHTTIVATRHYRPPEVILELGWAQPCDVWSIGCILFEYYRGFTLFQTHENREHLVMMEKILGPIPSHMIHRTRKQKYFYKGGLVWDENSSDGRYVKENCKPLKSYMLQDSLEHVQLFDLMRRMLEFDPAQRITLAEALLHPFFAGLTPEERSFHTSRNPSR
Chain of Cyclin-dependent kinase 4 (Homo sapiens) (P11802 whole entry): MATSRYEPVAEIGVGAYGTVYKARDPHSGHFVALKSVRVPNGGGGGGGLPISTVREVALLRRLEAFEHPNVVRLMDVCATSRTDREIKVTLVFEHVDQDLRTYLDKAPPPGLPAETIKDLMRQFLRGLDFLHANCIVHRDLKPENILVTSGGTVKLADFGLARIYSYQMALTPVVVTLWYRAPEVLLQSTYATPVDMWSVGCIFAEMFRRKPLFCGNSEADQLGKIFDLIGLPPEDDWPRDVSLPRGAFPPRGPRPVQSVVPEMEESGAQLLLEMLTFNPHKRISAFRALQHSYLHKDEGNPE

Broadly, the inhibition is the relative decrease from the control value, in per cent. On to `CN(C)CCNC(=O)Nc1ccc(N(C)c2ccnc(Nc3ccc(CS(C)(=O)=O)cc3)n2)cc1`, for which the inhibition in assay [1] is 0.2%; in assay [2] it was 3.81%; in assay [3], 4.81%; in assay [4], 0.85%; in assay [5], 2.57%; in assay [6], 0.28%. Also, the inhibition in assay [7] was 4.3%; in assay [8], 0.9%; in assay [9] it was 3.79%; in assay [10] it was 2.16%.
Take `O=C(Nc1n[nH]c2nnc(-c3cccnc3)cc12)C1CC1`: the inhibition is 81.4% in [1]; 13.7% in assay [2]; 56.1% in assay [3]; 27.2% in [4]; 69.2% in assay [5]; 19.7% in assay [6]. Further, the inhibition in assay [7] came out at 64.6%; in assay [8], 5.98%; in assay [9] it was 43.4%; in assay [10], 0.24%.
With `COC(=O)Nc1nc2ccc(Oc3ccc(NC(=O)Nc4cc(C(F)(F)F)ccc4F)cc3)cc2s1`, the inhibition in assay [1] was -0.71%; in assay [2], 0.7%; in [3], 2.02%; in assay [4] it was 0.77%; in [5] it was 1.66%; in assay [6], 0.38%. Also, the inhibition in [7] amounted to 2.05%; in assay [8], 0.47%; in assay [9] it was 3.04%; in assay [10], 0.06%.
For `Nc1ncnc2occ(-c3ccc(NC(=O)Nc4cc(C(F)(F)F)ccc4F)cc3)c12`, the inhibition in assay [1] is 26.3% and 17%; in [2], 2.18% and -1.12%; in [3], 7.72% and 1.95%; in [4] it was 2.15% and 1.3%; in assay [5], 10.4% and 4.77%; in [6] it was 2.49% and -1.62%. In addition, the inhibition in assay [7] was 6.94% and -0.12%; in [8] it was -0.16% and 0.05%; in assay [9], 2.32% and 0.92%; in assay [10] it was -0.08% and 0.74%.
Take `COc1ccc(Nc2ncc(-c3ccccc3)o2)cc1OC`: the inhibition was 22.2% in assay [1]; 5.15% in assay [2]; 14% in [3]; 11.1% in [4]; 45.7% in assay [5]; -1.71% in assay [6]. Further, the inhibition in assay [7] came to 23.4%; in assay [8] it was 0.23%; in assay [9], 5.9%; in assay [10], 2%.
Turning to `CCS(=O)(=O)c1ccc(OC)c(Nc2ncc(-c3cccc(C(C)=O)c3)o2)c1`, the inhibition in assay [1] came to 1.82%; in [2], 2.53%; in assay [3], 3.06%; in assay [4] it was 1.03%; in assay [5] it was 3.09%; in assay [6], 4.78%. For the same compound, the inhibition in assay [7] was found to be 5.56%; in [8] it was 28.6%; in assay [9], 82.8%; in assay [10], 1.61%.
Take `COc1cc(N2CCN(C(C)C)CC2)ccc1Nc1nc(Nc2cccc(F)c2C(=O)O)c2cc[nH]c2n1`: the inhibition in assay [1] was -1.26%; in assay [2], 2.63%; in assay [3], 2.75%; in assay [4], 1.71%; in assay [5] it was 2.09%; in assay [6], 5.01%. For the same compound, the inhibition is 4.74% in assay [7], 5.61% in [8], 41% in assay [9] and 3.73% in [10].
Regarding `FC(F)(F)CNc1nccc(-c2cnn3ncccc23)n1`, the inhibition in [1] was determined as 11.2%; in assay [2] it was 2.33%; in assay [3], 10.8%; in assay [4], 3.62%; in [5] it was 22.9%; in assay [6] it was 0.9%. Besides, the inhibition in assay [7] came to 3.37%; in [8], 5.19%; in [9] it was 51%; in assay [10], 0.47%.
On to `CN1CCC(n2cnc(-c3ccc(F)cc3)c2-c2ccnc(NCCO)n2)CC1`, for which the inhibition was -0.43% in assay [1]; 2.07% in assay [2]; 2.04% in [3]; 0.67% in assay [4]; 0.7% in assay [5]; 3.75% in [6]. In addition, the inhibition worked out at 2.73% in assay [7], 1.02% in assay [8], 2.41% in [9] and 3.29% in assay [10].
As for `CN(c1ccc(NC(=O)NCCN2CCOCC2)cc1)c1ccnc(Nc2ccc(CS(C)(=O)=O)cc2)n1`, the inhibition in assay [1] is 0.92%; in assay [2] it was 0.98%; in [3], 2.06%; in assay [4] it was 0.44%; in assay [5] it was 2.44%; in assay [6], 5.26%. The inhibition in [7] is 4.21%; in assay [8], -0.8%; in [9] it was 2.52%; in assay [10], 0.77%.
In the case of `COc1cccc(-n2ncc3c(N/N=C/c4ccc(C(=O)NCCN(C)C)cc4)ncnc32)c1`, the inhibition in [1] was 50.1%; in assay [2], 40.6%; in assay [3] it was 71.4%; in [4] it was 37.9%; in assay [5], 74.3%; in [6] it was 47.9%. For the same compound, the inhibition in [7] came to 81.5%; in assay [8] it was 21.6%; in [9] it was 73.7%; in assay [10], 5.88%.
With `Cc1nnc(-c2cccc(-c3ccc(C(=O)NCC4CC4)cc3)c2)o1`, the inhibition in [1] is -0.73%; in assay [2] it was 1.46%; in assay [3] it was 2.47%; in assay [4] it was 0.47%; in assay [5], 1.45%; in assay [6], 2.21%. The inhibition in assay [7] is 4.2%; in assay [8], 1.61%; in assay [9], 1.14%; in [10], 2.84%.
Take `NS(=O)(=O)c1cccc(N/C=C2\C(=O)Nc3ccccc32)c1`: the inhibition came out at 11.3% in [1]; 5.5% in [2]; 18.1% in assay [3]; 2.87% in [4]; 16.5% in assay [5]; 2.67% in assay [6]. In addition, the inhibition in assay [7] came to 55.6%; in [8] it was 2.13%; in assay [9] it was 13.7%; in assay [10], 1.92%.
For `Cc1cc(O)cc(C)c1/C=C/c1cncc(C(N)=O)c1`, the inhibition in assay [1] is 1.41%; in assay [2], 2.84%; in assay [3], 3.26%; in assay [4], 0.63%; in assay [5], 1.61%; in assay [6], 3.58%. The inhibition in [7] was 4.03%; in assay [8], -0.7%; in assay [9] it was 2.41%; in assay [10] it was 1.21%.
As to `CS(=O)(=O)CCNCc1ccc(-c2ccc3ncnc(Nc4ccc(OCc5ccccc5)cc4)c3c2)o1`, the inhibition in assay [1] is -0.81%; in assay [2] it was 1.16%; in assay [3], 2.98%; in assay [4], 0.58%; in assay [5], 2.07%; in [6] it was -1.55%. The inhibition in assay [7] stood at 1.12%; in assay [8], 0.03%; in assay [9] it was 0.73%; in assay [10] it was 0.41%.
Consider `Cc1cc(O)cc(C)c1/C=C/c1cncc(C(=O)OC(C)(C)C)c1`, for which the inhibition is 1.16% in [1]; 2.59% in [2]; 3.59% in assay [3]; 0.74% in [4]; 2.53% in [5]; 3.38% in assay [6]. The inhibition in assay [7] was found to be 5.01%; in assay [8], 0.65%; in assay [9] it was 0.81%; in assay [10], 3.45%.
